PubChem BioAssay (NCATS)
Records with an inconclusive call do not appear. Where a call stands in place of a potency, no number is given. Unmarked numbers belong to inactive results. Activity calls are given as the source filed them. Calls come from the whole dose curve; as a rule, active = well fitted cell-killing curve with a large enough effect; inconclusive = small, poorly fitted or top-dose-only effect, or effect the other way; inactive = flat fitted curve, though single readings scatter.

Tests used:
Assay in all cases: Primary qHTS to identify gynecologic anti-cancer compounds using libraries of approved drugs and bioactive compounds (AID 1345084); note: nearly all actives have a fitted effect of over 55% in size
Conditions in all cases: Gynecologic cancer cell panel viability, ATPlite luminescence, 48 h; series mostly up to 57.5 µM
PA-1 = tested on: PA-1
Method in brief: (§1)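 In this quantitative HTS, cell killing is estimated from loss of ATP-dependent luciferase light. Cells see five compound concentrations over a 48 h exposure.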

SKOV3 = tested on: SKOV3
Method in brief: as §1

Tov-21-G = tested on: Tov-21-G
Method in brief: as §1

Tov112D = tested on: Tov112D
Method in brief: as §1
Potency is the fitted concentration of half-maximal effect.

Row | SMILES | Potency (PA-1) | Potency (SKOV3) | Potency (Tov-21-G) | Potency (Tov112D) | activity change, negative = cytotoxicity (PA-1) | activity change, negative = cytotoxicity (SKOV3) | activity change, negative = cytotoxicity (Tov-21-G) | activity change, negative = cytotoxicity (Tov112D)
1 | N#Cc1ccc2ncnc(NCCc3ccccc3)c2c1 | inactive | inactive | inactive | inactive |  |  |  | 
2 | CC1(C)CCCC2(C)C1C(OC(=O)/C=C/C=C/C=O)C=C1COC(=O)C12O (stereo not given) | inactive | inactive | inactive | inactive |  |  |  | 
3 | COC1=CC(=O)C=C(C)C12Oc1c(Cl)c(OC)cc(OC)c1C2=O (stereo not given) | inactive | inactive | inactive | inactive |  |  |  | 
4 | COc1c(CCC(=O)O)cccc1O[C@@H]1O[C@H](CO)[C@@H](O)[C@H](O)[C@H]1O | inactive | inactive | inactive | inactive |  |  |  | 
5 | O=C(NC[C@H]1CN(c2ccc(N3CCOCC3=O)cc2)C(=O)O1)c1ccc(Cl)s1 | inactive | inactive | inactive | inactive |  |  |  | 
6 | Cc1ccnc(NC(=O)C(C)c2cccc(C(=O)c3ccccc3)c2)c1 (stereo not given) | inactive | inactive | inactive | inactive |  |  |  | 
7 | c1cc(NC2CCNCC2)nc(-c2cnc3ccccn23)c1 | 20 µM (active) | 8.91 µM (active) | 15.8 µM (active) | 20 µM (active) |  |  |  | 
8 | O=S(=O)(c1ccccc1)N(CC(F)(F)F)c1ccc(C(O)(C(F)(F)F)C(F)(F)F)cc1 | inactive | inactive | inactive | inactive |  |  |  | 
9 | COc1c2c(c(C)c3c1C(=O)OC3)O[C@@]1(C)C[C@@H](OC(C)=O)[C@]34O[C@](OC)(CC[C@]3(C)[C@H]1C2)OC4(C)C | inactive | inactive | inactive | inactive |  |  |  | 
10 | O=c1cc(N2CCN(c3cccc(C(F)(F)F)c3)CC2)[nH]c(=O)n1C1CCCCC1 | inactive | inactive | inactive | inactive |  |  |  | 
11 | CCNC1(C(N)=O)CCN(c2ncnc3c2nc(-c2ccccc2Cl)n3-c2ccc(Cl)cc2)CC1 | inactive | inactive | inactive | inactive |  |  |  | 
12 | CC1(C)CCC2(C(=O)OC3OC(COC4OC(CO)C(O)C(O)C4O)C(O)C(O)C3O)CCC3(C)C(=CCC4C5(C)CCC(OC6OCC(O)C(O)C6O)C(C)(C)C5CCC43C)C2C1O (stereo not given) |  |  |  |  | -14.1% [at 11.6 µM] | -2.57% [at 11.6 µM] | 0.233% [at 11.6 µM] | -9.09% [at 11.6 µM]
13 | CC1=C2C[C@@]3(C)C(CCC[C@@H]3C)C(O)C2OC1=O (stereo not given in full) | inactive | inactive | inactive | inactive |  |  |  | 
14 | CCC(C)/C=C(C)/C=C/C1=CC2=C(Cl)C(=O)C(C)(OC(C)=O)C(=O)C2(O)C(OC)O1 (stereo not given) | inactive | inactive | inactive | inactive |  |  |  | 
15 | C/C=C/C=C/c1cc2c(C=O)c(O)c(CC=C(C)C)cc2o1 | inactive | inactive | inactive | inactive |  |  |  | 
16 | C[C@@H]1O[C@@H](O[C@H]2[C@@H](OC(=O)[C@]34CCC(C)(C)CC3C3=CCC5[C@@]6(C)C[C@H](O)[C@H](O[C@@H]7O[C@H](CO)[C@@H](O)[C@H](O)[C@H]7O[C@@H]7OC[C@@H](O)[C@H](O)[C@H]7O)[C@@](C)(C(=O)O)C6CC[C@@]5(C)[C@]3(C)CC4)OC[C@H](O)[C@@H]2O)[C@H](O)[C@H](O)[C@H]1O[C@@H]1OC[C@@H](O)[C@H](O)[C@H]1O (stereo not given in full) |  |  |  |  | -26.7% [at 6.55 µM] | -18.3% [at 6.55 µM] | 0.0725% [at 6.55 µM] | -12.7% [at 6.55 µM]
17 | CC(C)=CCCC1(C)C2CCC1(C)C(O)C2 (stereo not given) | inactive | inactive | inactive | inactive |  |  |  | 
18 | CC(F)(F)CN1CCOc2c(nn(-c3ccccc3Cl)c2-c2ccc(Cl)cc2)C1=O | inactive | inactive | inactive | inactive |  |  |  | 
19 | Cc1ccc(S(=O)(=O)N2CCC[C@H]2c2ccc(F)cc2)cc1 | inactive | inactive | inactive | inactive |  |  |  | 
20 | CCCCc1ccc(NS(=O)(=O)c2ccc(F)cc2)cc1 | inactive | inactive | inactive | inactive |  |  |  | 
21 | Cc1cc2c(cc1N1C(=O)c3cccc4c(CCCO)ccc(c34)C1=O)n(C)c(=O)n2C | inactive | inactive | inactive | inactive |  |  |  | 
22 | O=S(=O)(Nc1ccccc1N1CCCCC1)c1ccc(Cl)s1 | inactive | inactive | inactive | inactive |  |  |  | 
23 | C=CC(=O)N1CCN(C(=O)CNc2cc(-c3ccccc3Cl)c(Cl)cc2OC)CC1 | inactive | inactive | inactive | inactive |  |  |  | 
24 | C=C(C)C(=O)O[C@H]1/C(C=O)=C\CC/C(CO)=C/[C@H]2OC(=O)C(=C)[C@@H]2[C@@H]1OC | inactive | inactive | inactive | inactive |  |  |  | 
25 | Cn1cc(-c2ccc(F)c(C(F)(F)F)c2)nc1C1CCN(c2ncnc3[nH]ncc23)CC1 | inactive | inactive | inactive | inactive |  |  |  | 
